These results are taken from PubChem BioAssay.

The structures appear in SMILES notation. “And” between values parts separate entries of the source, which are not always exact repeats. Equal entries are not always repeated. The source made the active and inactive calls.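 Rule for the calls, unless noted: active = thallium flux through the channel raised or lowered by more than 3 SD from vehicle-only wells, actives on both sides; inactive = the rest.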

A short description of assay [1]: liver-stage malaria parasite growth inhibition, primary screen, cell-based, HepG2, luciferase luminescence, HepG2 viability (AID 624349; in the data active = parasite load remaining mostly below about 12%, no sharp cut-off; inactive = mostly above about 10%;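 note: 100% = mean of DMSO negative control wells on the same plate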). The conditions noted are these: P. berghei liver stage in HepG2, luciferase luminescence, concentration not given here; parasite load remaining: stronger effect = lower value; viability: measured here: HepG2 viability without parasites.
Assay [2] is described as follows: Cy5 fluorescence interference with SSB-bound oligo, artefact control for HCV NS3 helicase inhibitor project, biochemical, NIH Clinical Collection, E. coli SSB (AID 743268; call rule not given here).
Assay [3] deals with Hepatitis C virus NS3 helicase. Kind of assay: HCV NS3 helicase inhibitors, primary screen, biochemical, fluorescence polarization, NIH Clinical Collection (AID 743270; call rule not given here). The conditions noted are these: NS3 helicase binding to Cy5-dT15 DNA, stronger effect = higher value, concentration not given here.
Assay [4] addresses Single-stranded DNA-binding protein (Escherichia coli (strain K12)) (UniProt P0AGE0). The experiment in a line: E. coli SSB displacement from DNA, counter-screen for HCV NS3 helicase inhibitor project, biochemical, fluorescence polarization, NIH Clinical Collection (AID 743271; in the data active = inhibition above about 28%). The note with it: stronger effect = higher value, concentration not given here. On the technique in general: The purpose of a counterscreen is to sort out artefacts and off-target activity.

Assay [5] can be described thus: fluorescence interference in NS3h assay format, artefact control for HCV NS3 helicase inhibitor project, biochemical, NIH Clinical Collection (AID 743272; call rule not given here;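 note: HCV NS3 helicase with a Cy5 labelled single stranded DNA probe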). The note with it: fluorescence interference counterscreen, stronger effect = lower value.
Assay [6] in a line: modulation of C. elegans fzo-1 (AID 1259413; call rule not given here;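 note: fzo-1 mutant C. elegans worms in liquid wells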). The note with it: C. elegans fzo-1 modulator screen, mean read-out; stronger effect = higher value.
Assay [7] can be described thus: sensitizers of A549 cells to miR-34 induction, primary screen, imaging, A549 dox-inducible miR-34, nuclei and caspase counts (AID 1347080;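 active = compounds whose cell count with miR-34 switched on is under 0.7 times the count with it off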). The conditions noted are these: A549 miR-34 inducible, Hoechst nuclei count, 48 h.
Assay [8] in a line: survival rescue of mitochondrial mutant cells in low glucose, primary screen, MELAS cybrids, Rieske KO mouse fibroblasts, CellTiter-Glo (AID 1508586;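 active = mean z-score across replicates of 1.96 or higher in either the MELAS or the Rieske mutant cell line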;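 note: z relative to plate mean and SD of compound and empty wells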). In general terms: ATP-based viability assays read luminescence as a measure of living cells.
The nature of assay [9]: viability rescue of complex I mutant cybrids, primary screen, cell-based, galactose medium, ATP luminescence (AID 1645843;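 active = z-score of at least 1.8 in each of two replicates, scored against plate mean and spread of sample wells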;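 note: positive z means more ATP and so rescue of galactose-driven cybrid death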). The conditions noted are these: complex I mutant cybrid cells, 72 h, stronger effect = higher value.
For a further assay, the system named is F380Y. The experiment in a line: modulators of BK channel variants, profiling panel, selectivity assay, cell-based, U2OS BacMam, thallium flux, beta subunits (AID 1259406).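 Note: initial slope of Thallos dye fluorescence rise after thallium is added; log ratio against the mean of 0.3% DMSO vehicle wells on the same plate.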 The conditions noted are these: at 30 µM.
Another assay concerns F380Y/beta1. The description is as above. The note with it: at 30 µM.
The test system of a further assay is F380Y/beta2Delta. Described as above. The conditions noted are these: at 30 µM.
The next assay has as its system F380Y/beta4. Described as above. The note with it: at 30 µM.
Assay [10] deals with Calcium-activated potassium channel subunit alpha-1 (Homo sapiens) + Leucine-rich repeat-containing protein 26 (Homo sapiens) (UniProt Q12791+Q2I0M4). The description is as above. The note with it: F380Y/Slo1WT/gamma1, at 30 µM.
Chain of Calcium-activated potassium channel subunit alpha-1 (Homo sapiens) + Leucine-rich repeat-containing protein 26 (Homo sapiens) (Q2I0M4 whole entry, looked up, one chain of several): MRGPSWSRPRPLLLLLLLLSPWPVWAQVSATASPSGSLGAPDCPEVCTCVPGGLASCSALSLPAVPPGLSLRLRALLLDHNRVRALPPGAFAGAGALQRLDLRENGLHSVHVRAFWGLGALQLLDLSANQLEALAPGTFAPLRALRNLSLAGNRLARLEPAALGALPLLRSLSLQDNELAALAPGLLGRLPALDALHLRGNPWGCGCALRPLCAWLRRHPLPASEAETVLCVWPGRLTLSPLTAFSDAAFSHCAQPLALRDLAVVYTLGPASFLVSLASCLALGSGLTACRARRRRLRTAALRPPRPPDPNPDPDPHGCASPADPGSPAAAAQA
Another assay has as its system R275C. Described as above. The conditions noted are these: at 30 µM.
The subject of another assay is R275C/beta1. The assay is described as above. The note with it: at 30 µM.
Another assay concerns R275C/beta2Delta. Described as above. The note with it: at 30 µM.
The subject of the next assay is R275C/beta4. Described as above. The note with it: at 30 µM.
Another assay relates to R275C/Slo1WT/beta2. Described as above. The conditions noted are these: at 30 µM.
Setting [11] is: stronger effect = lower value, cell number ratio, induced over uninduced.
Setting [12] is: measured here: relative caspase fold change +Dox/-Dox.
Setting [13] is: measured here: total cells with miR-34 induction, stronger effect = lower value.
Setting [14] is: measured here: total cells without miR-34 induction.
Setting [15] is: MELAS cybrid survival, CellTiter-Glo 48 h, stronger effect = higher value.
[16] abbreviates: Rieske KO mouse fibroblast survival, CellTiter-Glo 72 h.

Regarding `COC(=O)Nc1nc2ccc(C(=O)c3ccc(F)cc3)cc2[nH]1`, in assay [1], the parasite load remaining is 68.5% (inactive) and 34.2% (inactive). The viability (commonly a read-out of living cells in per cent, often relative to untreated cells) in assay [1] is 85.5% and 74.5%. In addition, the fluorescence ratio in assay [2] was 1.06 (inactive); in assay [5], 0.95 (inactive). Also, the figures for the inhibition in assay [3] and in assay [4] were -1.19% (inactive) and -0.87% (inactive), respectively. The mean signal in assay [6] is 249 (inactive). In addition, the fold change is 1.22 (inactive) and 1.03 (inactive) in [7] (setting [11]); 1.31 and 0.65 in assay [7] (setting [12]). Also, the cell count is 1820 and 2010 in [7] (setting [13]); 1490 and 1950 in [7] (setting [14]). Moreover, the z-score in assay [8] (setting [15]) is -2.49 (inactive) and -1.97 (inactive); in assay [8] (setting [16]) it was 1.69 and 0.533; in [9], -1.28 (inactive) and -0.83 (inactive). Besides, the log fold change Tl+ flux in the assay on F380Y is -0.0412 (inactive); in the assay with F380Y/beta1 it was 0.0196 (inactive); in the assay with F380Y/beta2Delta it was -0.0407 (inactive); in the assay on F380Y/beta4, -0.0852 (inactive); in assay [10], 0.00265 (inactive); with R275C it was -0.0283 (inactive). Moreover, the log fold change Tl+ flux was -0.0436 (inactive) in the assay with R275C/beta1, -0.052 (inactive) in the assay with R275C/beta2Delta, 0.0237 (inactive) in the assay on R275C/beta4 and 0.00461 (inactive) in the assay with R275C/Slo1WT/beta2.

As to `CC(C)OC(=O)CCC/C=C\C[C@@H]1[C@@H](CC[C@@H](O)CCc2ccccc2)[C@H](O)C[C@@H]1O`, the parasite load remaining in assay [1] was 89.4% (inactive) and 43.5% (inactive). In addition, the viability in assay [1] is 60.9% and 104%. Also, the fluorescence ratio is 0.97 (inactive) in assay [2] and 0.95 (inactive) in assay [5]. In addition, the figures for the inhibition in assay [3] and in assay [4] were 0.4% (inactive) and -5.49% (inactive), respectively. The mean signal in [6] was 205 (inactive). For the same compound, the fold change in [7] (setting [11]) was 0.899 (inactive); in [7] (setting [12]), 1.07. Besides, the cell count is 10000 in assay [7] (setting [13]) and 11100 in [7] (setting [14]). Besides, the z-score in assay [8] (setting [15]) is 0.73 (inactive) and -0.464 (inactive); in assay [8] (setting [16]), 1.53 and -0.0343; in assay [9], 0.01 (inactive). Further, the log fold change Tl+ flux with F380Y is 0.503 (active); in the assay with F380Y/beta1, 0.284 (active); in the assay on F380Y/beta2Delta it was -0.0484 (inactive); in the assay on F380Y/beta4 it was 0.158 (active); in [10], 0.228 (active); with R275C, -0.0794 (inactive). The log fold change Tl+ flux with R275C/beta1 was 0.476 (active); in the assay on R275C/beta2Delta, 0.262 (active); in the assay on R275C/beta4, 0.467 (active); in the assay with R275C/Slo1WT/beta2, 0.084 (active).

With `COc1cc(C[C@@H](CO)[C@H](CO)Cc2ccc(O)c(OC)c2)ccc1O`, the parasite load remaining in assay [1] is 74.6% (inactive). Moreover, the viability in assay [1] worked out at 77.7%. The results for the fluorescence ratio in assay [2] and in assay [5] were 0.93 (inactive) and 0.88 (inactive), respectively. Besides, the inhibition – broadly, the drop in the measured response relative to a control, in per cent – in assay [3] is -1.09% (inactive); in assay [4], 3.54% (inactive). Further, the mean signal in assay [6] was 248 (inactive). The log fold change Tl+ flux with F380Y was 0.00354 (inactive); with F380Y/beta1 it was 0.0295 (inactive); with F380Y/beta2Delta, 0.0145 (inactive); in the assay with F380Y/beta4, 0.00227 (inactive); in assay [10] it was 0.0262 (inactive); with R275C it was -0.00612 (inactive). The log fold change Tl+ flux was -0.00624 (inactive) with R275C/beta1, -0.0204 (inactive) with R275C/beta2Delta, -0.0506 (inactive) in the assay on R275C/beta4 and 0.0317 (inactive) with R275C/Slo1WT/beta2.

Take `CN1[C@@H]2CC[C@H]1CC(OC(=O)C(CO)c1ccccc1)C2` (stereo not given in full): in [1], the parasite load remaining was 41.5% (inactive) and 46.2% (inactive). In addition, in assay [1], the viability is 87.1% and 116%. Also, the mean signal in [6] is 274 (inactive). The fold change in assay [7] (setting [11]) was 0.947 (inactive) and 0.887 (inactive) and 0.871 (inactive); in [7] (setting [12]), 2.84 and 0.579 and 1.47. Also, the cell count was 10500 and 7790 and 9390 in [7] (setting [13]); 11100 and 8790 and 10800 in assay [7] (setting [14]). In addition, the z-score was -0.283 (inactive) and 0.13 (inactive) in assay [8] (setting [15]); 0.502 and 0.307 in [8] (setting [16]); 0.56 (inactive) and 0.265 (inactive) in [9]. Besides, the log fold change Tl+ flux is 0.0269 (inactive) with F380Y; -0.0245 (inactive) with F380Y/beta1; 0.00535 (inactive) with F380Y/beta2Delta; 0.0216 (inactive) in the assay with F380Y/beta4; 0.00679 (inactive) in assay [10]; -0.0152 (inactive) in the assay with R275C. Also, the log fold change Tl+ flux in the assay with R275C/beta1 is -0.00104 (inactive); in the assay on R275C/beta2Delta, 0.0208 (inactive); with R275C/beta4 it was -0.00928 (inactive); in the assay on R275C/Slo1WT/beta2 it was 0.0472 (inactive).
